A selection: hits, their analogues and other compounds. The true share with any hit is near 18%.
HepG2 viability – kills HepG2 cells in TGF-b inhibitor counter-screen. actives 0.76% (n = 410,000). AID 588856. HepG2 CAGA-GFP viability, ATP luminescence, 18 h. Potency, µM (highest dose often 46.1 µM), for the others: top-dose activity change, negative = cytotoxicity, most hits filed as cytotoxic; also: potency is read from the fitted curve at half-maximal effect
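HepG2 CAGA-GFP cells (1000/well, DMEM with 1% FBS) received compound, then TGF-beta at 500 pg/mL final, and were incubated 18 hours at 37 degrees C. Viability was read by CellTiter-Glo luminescence. Media-only wells were set as complete cell-killing and DMSO as no toxicity.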
TDP1 inh – blocks human tyrosyl-DNA phosphodiesterase 1. Q9NUW8. recombinant TDP1, AlphaScreen DNA substrate cleavage. Potency, µM (titrated, usually from 130 µM), for the others: at the top dose activity change, negative = inhibition, actives largely listed as inhibitors. actives 0.28% (n = 350,000); also: potency is read from the fitted curve at half-maximal effect; % is scaled to controls: 0 for no effect and ±100 for the full control effect; nearly all actives have a fitted effect of over 40% in size
Target sequence (Q9NUW8 whole entry, looked up): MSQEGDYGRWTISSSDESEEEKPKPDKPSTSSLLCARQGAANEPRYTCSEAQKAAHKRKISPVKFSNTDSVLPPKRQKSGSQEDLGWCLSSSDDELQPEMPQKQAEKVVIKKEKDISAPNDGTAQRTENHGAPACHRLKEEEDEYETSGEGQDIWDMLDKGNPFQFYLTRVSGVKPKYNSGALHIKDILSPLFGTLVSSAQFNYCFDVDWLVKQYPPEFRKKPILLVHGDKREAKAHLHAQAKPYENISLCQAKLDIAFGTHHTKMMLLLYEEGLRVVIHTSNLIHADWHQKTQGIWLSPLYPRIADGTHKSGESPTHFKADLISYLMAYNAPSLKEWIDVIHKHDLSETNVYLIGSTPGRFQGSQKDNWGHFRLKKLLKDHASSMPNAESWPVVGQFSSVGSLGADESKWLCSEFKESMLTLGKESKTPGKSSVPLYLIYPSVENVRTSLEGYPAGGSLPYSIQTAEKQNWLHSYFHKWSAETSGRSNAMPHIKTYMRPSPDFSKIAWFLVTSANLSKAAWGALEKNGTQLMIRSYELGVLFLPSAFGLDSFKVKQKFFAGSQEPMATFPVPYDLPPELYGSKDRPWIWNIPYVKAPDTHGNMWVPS
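Recombinant human Tdp1 (E. coli-expressed, 1 nM final) preincubated with compounds 15 min at room temperature, then 5'-biotin/3'-phosphotyrosine-FITC DNA substrate (15 nM final) added for 5 min. AlphaScreen beads (10 ug/ml final) added 10 min; cleavage lowers signal.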
TDP1 cell CPT – growth inhibition of DT40 Tdp1-/-;hTDP1 cells with camptothecin (screen for TDP1 inhibitors); chicken DT40 Tdp1-/-;hTDP1 cells + 20 nM CPT, ATP luminescence, 48 h; Potency, µM (top dose mostly 46.2 µM), for inactives: top-dose activity change, negative = growth inhibition, hits mostly inhibitors; actives 12% (n = 420,000); AID 686979; also: potency is read from the fitted curve at half-maximal effect; % is scaled to controls: 0 for no effect and ±100 for the full control effect; nearly all actives have a fitted effect of over 55% in size
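Chicken DT40 Tdp1-/- cells complemented with human TDP1, 400 cells/well, exposed to compounds plus 20 nM camptothecin for at least 48 h at 37 C; viability read as ATP content by CellTiter-Glo luminescence.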
DT40 TDP1 no CPT – qHTS for Inhibitors of human tyrosyl-DNA phosphodiesterase 1 (TDP1): qHTS in cells in absence of CPT. AID 686978, 2013. Potency, µM (doses to about 46.2 µM), inactives show at the top dose activity change, negative = growth inhibition, usual class: inhibitors. actives 15% (n = 420,000). DT40 Tdp1-/- hTDP1 cells, no CPT, ATP luminescence, 48 h; also: potency is read from the fitted curve at half-maximal effect; % is scaled to controls: 0 for no effect and ±100 for the full control effect; nearly all actives have a fitted effect of over 55% in size
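Compound effects on proliferation are scored in DT40 Tdp1-/-;hTDP1 cells in the absence of CPT. ATP levels (CellTiter-Glo luminescence) are recorded after a ≥48 hr, 37 °C incubation.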
TGFb SMAD3 inh – TGF-b pathway inhibition; HepG2 CAGA-GFP TGF-b/SMAD3 reporter, GFP fluorescence, 18 h; TGF-beta stimulated, 500 pg/mL final; Potency, µM (top dose mostly 46.1 µM), without a hit: top-dose activity, negative = inhibition, usual class: inhibitors; actives 1.2% (n = 410,000); also: potency is read from the fitted curve at half-maximal effect; % is scaled to controls: 0 for no effect and ±100 for the full control effect; nearly all actives have a fitted effect of over 65% in size
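HEPG2 CAGA-GFP, 1000 cells/well; 2 h settle, 37 C; cpd via pin tool; TGF-b 500 pg/mL final; 18 h, 37 C; GFP imaging ex488/em500-530; %Activity normalised to -TGF-b and +DMSO controls; CRC fit, curve class.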
IL1B secr inh – inflammasome signaling inhibition, IL-1 beta readout | THP-1 LPS/ATP IL-1B secretion, AlphaLISA, 16 h; active compounds read low | activity change, % at 57.5 µM | actives 4.7% (n = 360,000); in the data active = activity change below about -50%; inconclusive = mostly about -30% to -49%; also: % is scaled to controls: 0 for no effect and ±100 for the full control effect
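THP-1 cells pretreated 1 hr with compounds (up to 57.5 uM final), then stimulated with LPS (250 ng/mL final) plus ATP (1.25 mM final); secreted IL-1B measured by AlphaLISA after 16 hr, decreased signal indicating inhibition.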
Starred values were filed as active, the others as inactive; ? = inconclusive; . = no result given; ! = not active in a repeat; [ ] = another dose, or the depositor's remark. Unless noted, calls follow the shape of the dose curve; as a rule, active = well fitted curve in the direction sought with a large enough effect; inconclusive = small, poorly fitted or top-dose-only effect, or another doubt; inactive = no such curve, though single readings can be large; an effect the other way counts as inactive or inconclusive.

SMILES	HepG2 viability	TDP1 inh	TDP1 cell CPT	DT40 TDP1 no CPT	TGFb SMAD3 inh	IL1B secr inh
COC(=O)CC1C(=O)NCCN1Cc1cn(-c2ccc(C)cc2)nc1-c1cccc(C)c1 (stereo unspecified)	-3%	-2%	-28%	?	-16%	?
Cc1cc(N2CCN(Cc3ccccc3)CC2)n2nc(C)c(-c3ccccc3)c2n1	-2%	1%	15µM*	18µM*	-15%	2
Nc1ccc(CSc2ccc(Cl)cc2)c(Cl)c1	7%	.	-9%	-38%	0%	-30
COC(=O)c1ccc(NC(=O)C(=O)NCCc2csc3nc(-c4ccccc4F)nn23)cc1	9%	4%	-2%	-27%	1%	.
N#Cc1ccc(C23CC4(C2)[C@H](CN(Cc2ccc(-c5ccccc5)cc2)[C@@H]4c2ccccc2)C3c2ccc(Cl)nc2)cc1 (stereo partly specified)	-7%	1%	?	?	?	23
O=C(CN1C(=O)/C(=C/c2ccccc2)SC1=S)N1CCN(CCc2ccccn2)CC1	-11%	.	8.2µM*	12µM*	1%	8
CCC(C)(C)NS(=O)(=O)c1cc(-c2cc(C)no2)ccc1C	-27%	5%	?	?	0%	.
COc1ccccc1N1CCN(C(=O)c2c3c(nc4ccccc24)C(=O)N(C2CCCCC2)C3)CC1	7%	10%	13µM*	21µM*	22%	.
CNc1ncnc2ccc(-c3ccccc3C)cc12	.	.	13µM*	23µM*	.	.
Cn1c(N)c(C#N)c(-c2ccccc2)c(C#N)c1=O	0%	.	-6%	-10%	-16%	-3
CC1(C)N=C(N)N=C(N)N1c1ccc(OCC(=O)N2CCOCC2)c(Cl)c1	0.1µM*	.	0.41µM*	0.37µM*	-5%	2
Cn1ccc2c(-c3cccc(C=O)c3)cc3c(c21)C1CCC3C1 (stereo unspecified)	-11%	.	23µM*	?	-27%	-8
C=CCOc1ccc(/C=C/C(=O)OCC(=O)N2CCN(S(=O)(=O)c3ccc(C)cc3C)CC2)cc1	-10%	.	?	7.3µM*	-5%	15
COc1ccc(NC(=O)c2ccc(-c3ccc([N+](=O)[O-])cc3)o2)cc1	-40%	-2%	?	?	-24%	-11
CN1CCN(c2ncncc2-c2ccccc2C(F)(F)F)CC1	.	.	-17%	-6%	.	.
O=C(Cn1cc(C(F)(F)F)cc(Cl)c1=O)Nc1cccc(S(=O)(=O)N2CCCCC2)c1	-24%	1%	?	-22%	-18%	0
O=C(CC[C@H]1O[C@@H](n2ccc(=O)[nH]c2=O)[C@H](O)[C@@H]1O)N[C@H](Cc1ccccc1)C(=O)NCCCc1ccccc1	-16%	.	-7%	1%	-16%	18
O=C(CC1Sc2ccccc2NC1=O)NCc1ccccc1 (stereo unspecified)	-1%	0%	-4%	-1%	-5%	16
Cc1ccc(OCC(=O)NC2CCSc3ccccc32)cc1 (stereo unspecified)	-19%	-3%	-13%	-25%	-1%	-3
O=C(Nc1ccc(F)cc1)c1cccc(N2C(=O)C3C4C=CC(C5CC45)C3C2=O)c1 (stereo unspecified)	-12%	3%	16µM*	?	0%	-75*
Cc1nc(NC2CCCCC2)c2nc(-c3ccccc3)n(CCCN3CCCCC3C)c2n1 (stereo unspecified)	.	3%	.	.	.	.
COc1ccc(N=Cc2cc3c(cc2O)OC(N)=C(C#N)C3c2ccccc2)cc1 (stereo unspecified)	7%	3%	?	21µM*	-6%	-9
CCc1ccccc1N(CC)C(=O)C1CCN(c2ncnc3c2nc2n3CCCCC2)CC1	-61%	3%	8.2µM*	4.1µM*	?	-27
CCOC(=O)C(=CNc1cc(C)ccn1)C(=O)OCC	-39%	8%	-4%	?	-3%	19
CNC(=O)C1CCC(Cn2c(=O)c3sccc3n(CC(=O)Nc3ccc(C)c(C)c3)c2=O)CC1 (stereo unspecified)	-16%	3%	9.2µM*	9.2µM*	?	.
SMILES	HepG2 viability	TDP1 inh	TDP1 cell CPT	DT40 TDP1 no CPT	TGFb SMAD3 inh	IL1B secr inh
Cc1coc(C)c1C(=O)Nc1ccc2ccccc2c1	-3%	5%	-2%	14%	-4%	0
CCN1CCN(c2ccc(S(=O)(=O)N3CCCCC3)cc2NC(=O)C(C)Oc2ccc(F)cc2)CC1 (stereo unspecified)	9%	.	18µM*	18µM*	11%	?
O=C(CC1SC(=O)NC1=O)Nc1ccc(Cl)cc1 (stereo unspecified)	1%	-5%	3.3µM*	9.2µM*	-26%	1
CCCN(C(=O)Cn1cnc2onc(-c3ccc(F)cc3)c2c1=O)c1cccc(Cl)c1	-12%	0%	?	?	-4%	.
CCOc1ccc(NC(=O)c2ccc3c(=O)n4c(nc3c2)CCCCC4)cc1	8.9µM*!	8%	?	?	6%	24
Cc1nc(-c2ccc(Cl)cc2)sc1CCNC(=O)Cc1ccc(F)cc1	-13%	2%	16µM*	15µM*	?	.
CNc1cc2c(Nc3cccc(Br)c3)ncnc2cn1	.	-9%	.	.	.	.
Cc1cc(C)c(NC(=O)CN2CCN(c3ccccn3)CC2)c(C)c1	-3%	3%	19%	-18%	-6%	-7
COC(=O)c1sccc1NC(=O)c1cccc(F)c1	-36%	.	-15%	-8%	-13%	14
Cc1csc(N(C(=O)c2ccc(S(=O)(=O)N(C)C)cc2)c2ccccc2)n1	17%	1%	-22%	-26%	-16%	2
COC(=O)c1ccccc1NC(=O)CSc1nc2sc3c(c2c(=O)[nH]1)CCCC3	-33%	-8%	12µM*	9.2µM*	-13%	.
O=C(O)c1ccccc1-c1c2cc(I)c(=O)c(I)c-2oc2c(I)c(O)c(I)cc12	-13%	22%	?	?	31%	-10
c1ccc2c(c1)[nH]c1c(N3CCN(C4CCCCC4)CC3)ncnc12	-46%	-1%	?	15µM*	-1%	7
CC1CCC2(CC1)NC(=O)N(NC(=O)CCc1c[nH]c3ccccc13)C2=O (stereo unspecified)	0%	2%	-17%	-20%	11%	1
COc1ccc(-c2nnc(SCc3ccccn3)n2C)cc1	13%	1%	29µM*	?	15%	11

Bioassay records (PubChem)
